Results filed as inconclusive are left out. Calls of active or inactive are those of the source. Unless noted, calls follow the shape of the dose curve; as a rule, active = well fitted curve in the direction sought with a large enough effect in the repeat runs; inconclusive = weak or mixed curves; inactive = no such curve, though single readings can be large; an effect the other way counts as inactive or inconclusive.

We go through 26 molecules from PubChem BioAssay (Tox21).

Assay [1] can be described thus: qHTS assay to identify small molecule antagonists of the thyroid receptor (TR) signaling pathway - cell viability counter screen (AID 743064). Also: nearly all actives have a fitted effect of over 50% in size. Also: potency is read from the fitted curve at half-maximal effect. In short, it runs like this: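 Viability of T3-stimulated (1 nM final) GH3.TRE-Luc cells is measured by CellTiter-Fluor fluorescence after 23.5 h compound exposure at 37 °C plus 30 min reagent incubation.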
(qHTS replaces the single test concentration by a dilution series.)

Assay [2] is described as follows: qHTS assay to identify small molecule antagonists of the thyroid receptor (TR) signaling pathway (AID 743065). Also: nearly all actives have a fitted effect of over 55% in size. Also: potency is read from the fitted curve at half-maximal effect. Summed up:
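GH3.TRE-Luc rat pituitary cells carrying two TR response elements driving luciferase were plated for 4 h, given compound plus 1 nM T3 (final), and incubated 23.5 h at 37 C. ONE-Glo luminescence measured reporter inhibition; CellTiter-Fluor fluorescence tracked cytotoxicity.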

For assay [3], the system named is thyroid hormone receptor (rat, GH3 cells). The assay is described as follows: qHTS assay to identify small molecule agonists of the thyroid receptor (TR) signaling pathway (AID 743066; calls by dose curve).
Assay [4] deals with Estrogen receptor (Homo sapiens) (UniProt P03372). In words: qHTS assay to identify small molecule antagonists of the estrogen receptor alpha (ER-alpha) signaling pathway (AID 743069; active = well fitted curve in the direction sought with a large enough effect in the signal ratio in the repeat runs, not every such curve was filed as active; the % refers to the signal ratio). Summed up: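 HEK293 cells stably carrying an ER-alpha-UAS-bla beta-lactamase reporter were pre-cultured overnight in 2% charcoal-stripped FBS medium. Test compounds in DMSO were added together with 17beta-estradiol for 18 hr at 37C. Read-out was fluorescence after 2 hr with LiveBLAzer B/G FRET substrate at room temperature.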
Chain of Estrogen receptor (Homo sapiens) (P03372 whole entry, looked up): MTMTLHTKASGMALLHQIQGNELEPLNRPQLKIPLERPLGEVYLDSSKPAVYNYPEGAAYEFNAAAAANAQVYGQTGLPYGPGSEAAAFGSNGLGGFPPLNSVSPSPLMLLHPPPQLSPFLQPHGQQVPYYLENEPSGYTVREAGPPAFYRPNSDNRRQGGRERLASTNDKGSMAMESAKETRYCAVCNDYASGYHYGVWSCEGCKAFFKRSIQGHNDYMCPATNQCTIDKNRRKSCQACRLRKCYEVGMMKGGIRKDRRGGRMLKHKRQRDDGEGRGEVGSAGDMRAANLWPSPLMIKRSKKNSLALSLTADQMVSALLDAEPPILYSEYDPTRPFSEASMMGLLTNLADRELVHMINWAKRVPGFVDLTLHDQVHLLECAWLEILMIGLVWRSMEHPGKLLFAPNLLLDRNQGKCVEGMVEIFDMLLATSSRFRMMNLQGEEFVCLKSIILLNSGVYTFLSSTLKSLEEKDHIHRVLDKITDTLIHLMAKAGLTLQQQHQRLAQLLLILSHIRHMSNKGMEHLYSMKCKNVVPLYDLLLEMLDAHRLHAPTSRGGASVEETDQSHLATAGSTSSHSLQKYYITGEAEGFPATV

For assay [5] the target is unchanged. The assay is described as follows: qHTS assay to identify small molecule agonists of the estrogen receptor alpha (ER-alpha) signaling pathway (AID 743075; calls by dose curve).
Assay [6] shares this target. The assay is described as follows: qHTS assay to identify small molecule agonists of the estrogen receptor alpha (ER-alpha) signaling pathway using the BG1 cell line (AID 743079). Also: nearly all actives have a fitted effect of over 20% in size.
Assay [7] is described as follows: qHTS assay to identify small molecule antagonists of the estrogen receptor alpha (ER-alpha) signaling pathway using the BG1 cell line (AID 743080; calls by dose curve; also: series mostly up to about 70 µM; nearly all actives have a fitted effect of over 25% in size). In short, it runs like this: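 Antagonist mode: compounds in DMSO were pinned onto BG1-Luc-4E2 cells alongside 17beta-estradiol agonist, incubated 21.5 h, and ERE-driven luciferase measured with ONE-Glo. Cytotoxicity was multiplexed using CellTiter-Fluor fluorescence.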

The nature of assay [8]: qHTS assay to identify small molecule antagonists of the estrogen receptor alpha (ER-alpha) signaling pathway using the BG1 cell line - cell viability counter screen (AID 743081).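 Also: compound given together with 17beta-estradiol as the ER stimulus; series mostly up to about 70 µM; nearly all actives have a fitted effect of over 45% in size.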
Another assay deals with Aromatase (Homo sapiens) (UniProt P11511). In words: qHTS assay to identify aromatase inhibitors (AID 743083). Also: series mostly up to about 70 µM; nearly all actives have a fitted effect of over 55% in size.
Chain of Aromatase (Homo sapiens) (P11511 whole entry, looked up): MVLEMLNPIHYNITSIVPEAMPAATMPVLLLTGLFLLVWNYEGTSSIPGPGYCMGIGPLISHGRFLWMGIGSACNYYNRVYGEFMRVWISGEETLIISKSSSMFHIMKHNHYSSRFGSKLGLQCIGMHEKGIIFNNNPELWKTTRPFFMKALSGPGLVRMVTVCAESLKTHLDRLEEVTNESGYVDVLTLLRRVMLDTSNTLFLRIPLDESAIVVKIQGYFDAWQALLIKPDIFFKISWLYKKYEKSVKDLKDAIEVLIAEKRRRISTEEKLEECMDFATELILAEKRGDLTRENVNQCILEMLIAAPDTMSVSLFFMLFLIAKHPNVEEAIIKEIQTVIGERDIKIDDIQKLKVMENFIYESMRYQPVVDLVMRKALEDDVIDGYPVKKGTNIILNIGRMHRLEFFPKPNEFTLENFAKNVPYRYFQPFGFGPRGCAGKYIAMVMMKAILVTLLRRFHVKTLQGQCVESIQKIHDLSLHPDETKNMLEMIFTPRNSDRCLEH
Assay [9] can be described thus: qHTS assay to identify small molecule antagonists of the estrogen receptor alpha (ER-alpha) signaling pathway - cell viability counter screen (AID 743074; calls by dose curve; also: nearly all actives have a fitted effect of over 45% in size).

For the molecule `CN1CCCC1`, the Potency result (in assay [1]; in assay [2]; in [5]; in assay [6]; in assay [8]; with Aromatase (Homo sapiens)) was “inactive” each time. The molecule was called inactive in assay [3], in [4] and in assay [7].
In the case of `Nc1nc2c(ncn2COC(CO)CO)c(=O)[nH]1`, the Potency result (in assay [1]; in assay [2]; in assay [5]; in [6]; in the assay with Aromatase (Homo sapiens)) was “inactive” in each case. Moreover, the result in assay [3], in [4] and in assay [9] was inactive.
Turning to `CN1CCC(=C2c3ccccc3CC(=O)c3sccc32)CC1`, the figures for the Potency in [1] and in assay [2] were 15 µM (active) and 23.7 µM (active), respectively. For the same molecule, the molecule was called inactive in assay [3], in assay [4], in assay [9] and in [7]. Moreover, the Potency result (in assay [5]; in [6]; with Aromatase (Homo sapiens)) was “inactive” each time.
Turning to `CN(C)CCCNCCCN(C)C`, the Potency result (in assay [1]; in assay [2]; in [5]; in assay [6]; in assay [8]; with Aromatase (Homo sapiens)) was “inactive” in each case. Besides, the call in [3], in assay [4], in assay [9] and in [7] was inactive.
Take `C=C[Si](OC(=C)C)(OC(=C)C)OC(=C)C`: the Potency entry (in assay [1]; in assay [2]; in assay [5]; in assay [8]; in the assay with Aromatase (Homo sapiens)) was “inactive” in each case. Further, the molecule was classed as inactive in [3], in assay [4], in [9] and in assay [7].
In the case of `Nc1cc(=O)[nH]c(N)n1`, the Potency entry (in assay [1]; in assay [2]; in assay [5]; in assay [6]; in [8]; with Aromatase (Homo sapiens)) was “inactive” throughout. The result in [3], in assay [4], in assay [9] and in assay [7] was inactive.
Take `CCCCC/C=C\CCC=O`: the Potency entry (in assay [1]; in assay [2]; in [5]; in assay [6]; in assay [8]; with Aromatase (Homo sapiens)) was “inactive” throughout. Moreover, the molecule was classed as inactive in assay [3], in assay [4], in assay [9] and in [7].
`Cc1c(O)cccc1O`: the Potency entry (in [1]; in [2]; in [5]; in assay [6]; in [8]; with Aromatase (Homo sapiens)) was “inactive” in each case. Further, the molecule was called inactive in assay [3], in assay [9] and in assay [7].
Regarding `COC(=O)CCSCCC(=O)OC`, the Potency entry in [1], in assay [2] and in assay [8] was “inactive” each time. Also, the molecule was classed as inactive in [3] and in assay [9].
As to `c1ccc(CC2=NCCN2)cc1`, the Potency entry (in assay [1]; in [2]; in assay [5]; in assay [6]; in assay [8]; with Aromatase (Homo sapiens)) was “inactive” throughout. Moreover, the molecule was classed as inactive in [3], in [4], in assay [9] and in [7].
As for `CCOC(=O)CCC(C)=O`, the Potency entry (in assay [1]; in assay [2]; in assay [5]; in assay [8]; with Aromatase (Homo sapiens)) was “inactive” throughout. The molecule was called inactive in assay [3], in assay [4], in assay [9] and in assay [7].
As to `CC1(C)CO[C@@H](CC(=O)O)CN1`, the Potency result (in [1]; in [2]; in [5]; in assay [6]; in [8]; with Aromatase (Homo sapiens)) was “inactive” each time. For the same molecule, the outcome in assay [3], in assay [4], in assay [9] and in assay [7] was inactive.
Turning to `CN(C)CCCSc1ccccc1NC(=O)/C=C/c1ccccc1`, the Potency in [1] was 26.6 µM (active); in [2] it was 23.7 µM (active). For the same molecule, the molecule was classed as inactive in assay [3], in assay [4] and in assay [7]. The Potency entry (in [5]; in [6]; in the assay with Aromatase (Homo sapiens)) was “inactive” throughout.
For the molecule `CC(C)c1cc2c(cc1S(=O)(=O)O)[C@@]1(C)CCC[C@@](C)(C(=O)O)[C@@H]1CC2`, the Potency entry (in [1]; in assay [2]; in [5]; in [6]; in assay [8]; in the assay with Aromatase (Homo sapiens)) was “inactive” each time. Besides, the molecule was classed as inactive in assay [3], in [4], in assay [9] and in [7].
Take `CCc1nccnc1CC`: the Potency result (in [1]; in assay [2]; in assay [5]; in assay [8]; with Aromatase (Homo sapiens)) was “inactive” each time. Besides, the outcome in assay [3], in [4], in [9] and in assay [7] was inactive.
Take `O=Cc1cccc([N+](=O)[O-])c1`: the Potency entry (in assay [1]; in [2]; in assay [5]; in assay [6]; in [8]; with Aromatase (Homo sapiens)) was “inactive” each time. In addition, the molecule was called inactive in [3], in assay [4] and in [7].
On to `NC(=O)c1ccc(N)cc1`, for which the Potency entry (in assay [1]; in assay [2]; in [5]; in assay [8]; in the assay with Aromatase (Homo sapiens)) was “inactive” in each case. The molecule was called inactive in [3], in [4] and in assay [7].
In the case of `CC(C)OC(=O)c1ccccc1`, the Potency entry (in assay [1]; in assay [2]; in assay [5]; in assay [6]; in assay [8]; in the assay with Aromatase (Homo sapiens)) was “inactive” each time. Besides, the call in [3], in [4] and in [7] was inactive.
For `OCCCC1CCCCC1`, the Potency entry (in [1]; in [2]; in assay [5]; in assay [6]; in [8]; with Aromatase (Homo sapiens)) was “inactive” each time. For the same molecule, the molecule was classed as inactive in [3], in assay [4], in [9] and in assay [7].
With `CCOC(=O)c1ccc(C)cc1`, the Potency result (in assay [1]; in assay [2]; in assay [5]; in [6]; in assay [8]; with Aromatase (Homo sapiens)) was “inactive” throughout. In addition, the result in assay [3], in [4] and in assay [7] was inactive.
Turning to `N[C@H]1CN(c2c(F)cc3c(=O)c(C(=O)O)cn(C4C[C@H]4F)c3c2Cl)CC12CC2` (stereo partly drawn), the Potency entry (in assay [1]; in [2]; in [5]; in assay [6]; with Aromatase (Homo sapiens)) was “inactive” throughout. In addition, the outcome in assay [3], in assay [4], in assay [9] and in [7] was inactive.
In the case of `CC(=O)OCC(CCn1cnc2cnc(N)nc21)COC(C)=O`, the Potency entry (in assay [1]; in assay [2]; in assay [5]; in assay [6]; in assay [8]; in the assay with Aromatase (Homo sapiens)) was “inactive” each time. Besides, the call in assay [3], in assay [4] and in assay [9] was inactive.
`CCOC(=O)[C@H](CCc1ccccc1)N[C@@H](C)C(=O)N1[C@H](C(=O)O)C[C@@H]2CCC[C@@H]21`: the Potency entry (in assay [1]; in [2]; in assay [5]; in assay [6]; in assay [8]; in the assay with Aromatase (Homo sapiens)) was “inactive” in each case. Besides, the call in assay [3], in [4], in assay [9] and in [7] was inactive.
Turning to `Cc1ccc(C#N)cc1`, the Potency result (in [1]; in assay [2]; in assay [5]; in [6]; in assay [8]; in the assay with Aromatase (Homo sapiens)) was “inactive” throughout. Moreover, the outcome in assay [3], in assay [4], in assay [9] and in assay [7] was inactive.
For `O=C(O)c1ccccc1OP(=O)(O)O`, the Potency result (in assay [1]; in assay [2]; in assay [5]; in [6]; in assay [8]; with Aromatase (Homo sapiens)) was “inactive” each time. The result in assay [3], in [4], in assay [9] and in assay [7] was inactive.
On to `NS(=O)(=O)c1cc(C(=O)O)cc(N2CCCC2)c1Oc1ccccc1`, for which the Potency result (in assay [1]; in assay [2]; in assay [5]; in [6]; in [8]; with Aromatase (Homo sapiens)) was “inactive” throughout. The outcome in [3], in assay [4], in [9] and in [7] was inactive.
